# From the supplement of paper PMC9023506
# Counter-ions that a name gives are not always drawn.
# System: Danio rerio larvae (5 dpf)
# Experiment: habituation to 1-s acoustic pulses, difference vs DMSO (percentage points (treated minus DMSO)); higher = more of the behaviour than the DMSO vehicle control
# Details: 10 µM; exposure time: 3 h pre-incubation + 3 h imaging
# Procedure: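 5-dpf wild-type zebrafish larvae were imaged in 96-well plates. They were treated with 190 Tocris FDA-approved drugs at 10 µM (1 µl/ml DMSO) for 3 h before and 3 h during imaging at 28.5 °C, 48 larvae per drug. Automated image analysis gave % time moving and optomotor responses. Values are drug group mean minus DMSO vehicle mean (n=844), in percentage points, for 10 behaviours.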
row,Compound,habituation to 1-s acoustic pulses
1,N[C@@H]1[C@H]2CN(c3nc4c(cc3F)c(=O)c(C(=O)O)cn4-c3ccc(F)cc3F)C[C@@H]12 [Trovafloxacin mesylate],-3.6
2,Cc1ccc(NC(=O)c2ccc(CN3CCN(C)CC3)cc2)cc1Nc1nccc(-c2cccnc2)n1 [Imatinib mesylate],3.16
3,COc1ccc(C[C@@H](C)NC[C@H](O)c2ccc(O)c(NC=O)c2)cc1 [Arformoterol tartrate],-3.34
4,CN(CCOc1ccc(CC2SC(=O)NC2=O)cc1)c1ccccn1 (stereo not given) [Rosiglitazone],0.476
5,CNC(=O)c1cc(Oc2ccc(NC(=O)Nc3ccc(Cl)c(C(F)(F)F)c3)cc2)ccn1 [Sorafenib],-8.29
6,CC(=O)NC[C@H]1CN(c2ccc(N3CCOCC3)c(F)c2)C(=O)O1 [Linezolid],-2.78
7,NS(=O)(=O)c1cc2c(cc1Cl)NC(C1CC3C=CC1C3)NS2(=O)=O (stereo not given) [Cyclothiazide],2.19
8,CC(C)OC(=O)C(C)(C)Oc1ccc(C(=O)c2ccc(Cl)cc2)cc1 [Fenofibrate],-5.04
9,N#C[C@@H]1C[C@@H]2C[C@@H]2N1C(=O)[C@@H](N)C12CC3CC(CC(O)(C3)C1)C2 [Saxagliptin hydrochloride],1.97
10,CN1CC[C@@H](NC(=O)Nc2ccc(C#N)cc2)C[C@@H]1c1nc2ccccc2[nH]1,-0.957
11,CNS(=O)(=O)Cc1ccc2[nH]cc(CCN(C)C)c2c1 [Sumatriptan succinate],-0.62
12,CCOc1cc(CC(=O)N[C@@H](CC(C)C)c2ccccc2N2CCCCC2)ccc1C(=O)O [Repaglinide],-8.43
13,CCc1c2c(nc3ccc(OC(=O)N4CCC(N5CCCCC5)CC4)cc13)-c1cc3c(c(=O)n1C2)COC(=O)[C@]3(O)CC,10.3
14,Cc1cccc(CN2CCN(C(c3ccccc3)c3ccc(Cl)cc3)CC2)c1 (stereo not given) [Meclizine dihydrochloride],-10.1
15,CCCN(CCc1cccs1)[C@H]1CCc2c(O)cccc2C1 [Rotigotine hydrochloride],-12.9
16,CCOC(=O)[C@H](CCc1ccccc1)N[C@@H](C)C(=O)N1[C@H](C(=O)O)C[C@@H]2CCC[C@@H]21 [Ramipril],-1.94
17,Clc1ccccc1C(c1ccccc1)(c1ccccc1)n1ccnc1 [Clotrimazole],-1.97
18,Cc1ccc(-c2cc(C(F)(F)F)nn2-c2ccc(S(N)(=O)=O)cc2)cc1 [Celecoxib],-9.42
19,Clc1ccc(COC(Cn2ccnc2)c2ccc(Cl)cc2Cl)c(Cl)c1 (stereo not given) [Miconazole nitrate],-15.5
20,COc1ccccc1Oc1c(NS(=O)(=O)c2ccc(C(C)(C)C)cc2)nc(-c2ncccn2)nc1OCCO [Bosentan],4.23

row,Compound,habituation to 1-s acoustic pulses
1,CC(C)CN(C[C@@H](O)[C@H](Cc1ccccc1)NC(=O)O[C@H]1CO[C@H]2OCC[C@H]21)S(=O)(=O)c1ccc(N)cc1 [Darunavir],-1.13
2,COc1ccc([C@@H]2Sc3ccccc3N(CCN(C)C)C(=O)[C@@H]2OC(C)=O)cc1 [Diltiazem hydrochloride],-0.578
3,CC(=O)S[C@@H]1CC2=CC(=O)CC[C@]2(C)[C@H]2CC[C@@]3(C)[C@@H](CC[C@@]34CCC(=O)O4)[C@H]12 [Spironolactone],-0.287
4,OCc1cc(C(O)CNCCCCCCOCCCCc2ccccc2)ccc1O (stereo not given) [Salmeterol xinafoate],0.0601
5,CN1CCC[C@@H]1Cc1c[nH]c2ccc(CCS(=O)(=O)c3ccccc3)cc12 [Eletriptan hydrobromide],10.1
6,CC(C)c1ccc2oc3nc(N)c(C(=O)O)cc3c(=O)c2c1 [Amlexanox],-1.39
7,CN/C(=N\CCSCc1nc[nH]c1C)NC#N [Cimetidine],5.48
8,COc1ccccc1OCCNCC(O)COc1cccc2[nH]c3ccccc3c12 (stereo not given) [Carvedilol],2.04
9,CCOC(=O)C1=C(COCCN)NC(C)=C(C(=O)OC)C1c1ccccc1Cl (stereo not given) [Amlodipine besylate],-2.17
10,O=c1[nH]c(=O)n([C@H]2C[C@H](O)[C@@H](CO)O2)cc1C(F)(F)F [Trifluorothymidine],4.64
11,Cc1ccc(O)c([C@H](CCN(C(C)C)C(C)C)c2ccccc2)c1 [Tolterodine L-tartrate],-4.35
12,CCOC(=O)c1ncn2c1CN(C)C(=O)c1cc(F)ccc1-2 [Flumazenil],-2.91
13,C#CCN[C@@H]1CCc2ccccc21 [Rasagiline mesylate],2.65
14,Cc1nc(-c2ccc(OCC(C)C)c(C#N)c2)sc1C(=O)O [Febuxostat],-2.75
15,OCCOCCN1CCN(C2=Nc3ccccc3Sc3ccccc32)CC1 [Quetiapine hemifumarate],-4.36
16,CS(=O)(=O)CCNCc1ccc(-c2ccc3ncnc(Nc4ccc(OCc5cccc(F)c5)c(Cl)c4)c3c2)o1 [Lapatinib],-1.43
17,CC(C)n1c(/C=C/C(O)CC(O)CC(=O)O)c(-c2ccc(F)cc2)c2ccccc21 (stereo not given) [Fluvastatin sodium],4.04
18,C[C@H](Cc1cc2c(c(C(N)=O)c1)N(CCCO)CC2)NCCOc1ccccc1OCC(F)(F)F [Silodosin],7.97
19,O=C1CCc2ccc(OCCCCN3CCN(c4cccc(Cl)c4Cl)CC3)cc2N1 [Aripiprazole],-5.72
20,O=C(O)c1cc(/N=N/c2ccc(S(=O)(=O)Nc3ccccn3)cc2)ccc1O [Sulfasalazine],0.389
